“And” between values parts separate entries of the source, which are not always exact repeats. Equal entries are not always repeated. Records with an inconclusive call do not appear. Entries that show only a call come without a potency. Where a structure was tested more than once in an assay, its records may differ in their call. The source made the active and inactive calls. Unless noted, calls come from the whole dose curve; as a rule, active = well fitted curve in the direction sought with a large enough effect in the repeat runs; inconclusive = weak or mixed curves; inactive = no such curve, though single readings can be large; an effect the other way counts as inactive or inconclusive.
Tests used:
[1] = qHTS assay to identify small molecule agonists of H2AX - cell viability counter screen (AID 1224847; calls by dose curve;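 note: wild-type CHO-K1 cells; top concentration of the series differs between compounds; nearly all actives have a fitted effect of over 30% in size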)
Procedure, shortened: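 CHO-K1 wt, 1000 cells/well, o/n 37C; cpds 15 conc, 3 h 37C, 0.76% DMSO; CellTiter-Glo, 30 min RT, luminescence.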

[2] = qHTS RealTime-Glo MT Cell Viability Assay in HepG2 cells - 24 hour (AID 1224867); note: nearly all actives have a fitted effect of over 50% in size
Procedure, shortened: (§1)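 HepG2 cells were seeded at 600 cells/well together with NanoLuc luciferase and a cell-permeant prosubstrate, preincubated 5 h at 37 C/5% CO2, then pin-dosed with compounds in DMSO. Nonlytic luminescence from viable cells was read at each time point.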

[3] = qHTS RealTime-Glo MT Cell Viability Assay in HEK293 cells - 32 hour (AID 1224868); note: nearly all actives have a fitted effect of over 50% in size; note: potency is the fitted concentration of half-maximal effect
Procedure, shortened: (§2)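 HEK293 cells were seeded at 600 cells/well together with NanoLuc luciferase and cell-permeant prosubstrate, preincubated 5 h at 37 C/5% CO2, then given compound in DMSO by pintool. Luminescence from viable-cell prosubstrate reduction was read repeatedly over 40 h.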

[4] = A CellTox Green Cytotoxicity Assay to monitor cytotoxicity in HEK293 cells - 0 hour (AID 1224869); note: nearly all actives have a fitted effect of over 50% in size
Procedure, shortened: (§3)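 Tox21 screen in HEK293: membrane-impermeant cyanine dye fluoresces on binding dead-cell DNA; compound pinned 5 h post-seeding, plates held at 37 C, signal read repeatedly through 40 h.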

[5] = qHTS RealTime-Glo MT Cell Viability Assay in HepG2 cells - 40 hour (AID 1224870); note: nearly all actives have a fitted effect of over 50% in size
Procedure, shortened: (§4)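 HepG2 cells mixed with RealTime-Glo MT reagents (NanoLuc plus cell-permeant prosubstrate) were seeded at 600 cells/well, incubated 5 h at 37 C/5% CO2, then pinned with compounds in DMSO; nonlytic luminescence tracked viability during 40 h treatment.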

[6] = A CellTox Green Cytotoxicity Assay to monitor cytotoxicity in HEK293 cells - 40 hour (AID 1224871); note: nearly all actives have a fitted effect of over 45% in size
Procedure, shortened: as §3

[7] = qHTS RealTime-Glo MT Cell Viability Assay in HEK293 cells - 16 hour (AID 1224872)
Procedure, shortened: as §2

[8] = qHTS RealTime-Glo MT Cell Viability Assay in HepG2 cells - 8 hour (AID 1224873); note: nearly all actives have a fitted effect of over 55% in size
Procedure, shortened: as §4

[9] = qHTS RealTime-Glo MT Cell Viability Assay in HEK293 cells - 40 hour (AID 1224874); conditions: RealTime-Glo luminescence; max response: stronger effect = lower value; note: nearly all actives have a fitted effect of over 50% in size; note: potency is the fitted concentration of half-maximal effect
Procedure, shortened: (§5)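 HEK293 + NanoLuc + prosubstrate, 600 cells/well; 5 h, 37 C/5% CO2; compound 23 nL in DMSO by pintool; 37 C; luminescence read at 0, 8, 16, 24, 32 and 40 h time points.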

[10] = A CellTox Green Cytotoxicity Assay to monitor cytotoxicity in HEK293 cells - 24 hour (AID 1224875); note: nearly all actives have a fitted effect of over 45% in size
Procedure, shortened: as §3

[11] = A CellTox Green Cytotoxicity Assay to monitor cytotoxicity in HepG2 cells - 16 hour (AID 1224876); note: nearly all actives have a fitted effect of over 45% in size
Procedure, shortened: (§6)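 Measurements at 0, 8, 16, 24, 32 and 40 h of treatment captured CellTox Green fluorescence in HepG2 cells that had been co-plated with reagent and preincubated 5 h at 37 C/5% CO2.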

[12] = qHTS RealTime-Glo MT Cell Viability Assay in HepG2 cells - 32 hour (AID 1224877); note: nearly all actives have a fitted effect of over 55% in size
Procedure, shortened: as §1

[13] = A CellTox Green Cytotoxicity Assay to monitor cytotoxicity in HepG2 cells - 24 hour (AID 1224878); note: nearly all actives have a fitted effect of over 45% in size
Procedure, shortened: as §6

[14] = A CellTox Green Cytotoxicity Assay to monitor cytotoxicity in HepG2 cells - 40 hour (AID 1224879); note: nearly all actives have a fitted effect of over 40% in size; note: potency is the fitted concentration of half-maximal effect
Procedure, shortened: as §6

[15] = qHTS RealTime-Glo MT Cell Viability Assay in HEK293 cells - 0 hour (AID 1224880)
Procedure, shortened: as §5

[16] = A CellTox Green Cytotoxicity Assay to monitor cytotoxicity in HEK293 cells - 32 hour (AID 1224881); note: nearly all actives have a fitted effect of over 40% in size
Procedure, shortened: as §3

[17] = A CellTox Green Cytotoxicity Assay to monitor cytotoxicity in HepG2 cells - 0 hour (AID 1224882); note: nearly all actives have a fitted effect of over 35% in size
Procedure, shortened: as §6

[18] = qHTS assay to identify small molecule antagonists of the estrogen related receptor (ERR) signaling pathway from Tox21 library (AID 1224848); note: nearly all actives have a fitted effect of over 50% in size; note: potency is the fitted concentration of half-maximal effect
Procedure, shortened: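 Tox21 10K compounds in DMSO tested for ERR pathway antagonism in NTP's ERR cell line; 18 h, 37 C exposure; ONE-Glo luminescence.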

[19] = qHTS assay to identify small molecule agonists of the estrogen related receptor (ERR) signaling pathway from Tox21 library (AID 1224849; calls by dose curve; note: nearly all actives have a fitted effect of over 15% in size); conditions: ERR reporter cell line, ONE-Glo luciferase, 18 h
Procedure, shortened: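 Tox21 compounds tested for ERR agonism in an NTP reporter cell line: 18 h treatment at 37 C, then ONE-Glo luminescence.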

[20] = A CellTox Green Cytotoxicity Assay to monitor cytotoxicity in HepG2 cells - 32 hour (AID 1224883); note: nearly all actives have a fitted effect of over 50% in size; note: potency is the fitted concentration of half-maximal effect
Procedure, shortened: as §6

CN(C)N=O
Potency [1]: inactive | outcome [2]: inactive | Potency [3]: inactive | Potency [4]: inactive | outcome [5]: inactive | Potency [6]: inactive | outcome [7]: inactive | outcome [8]: inactive | max response [9]: 7.51% (inactive) and -1.45% (inactive) | Potency [10]: inactive | Potency [11]: inactive | outcome [12]: inactive | Potency [13]: inactive | Potency [14]: inactive | outcome [15]: inactive | Potency [16]: inactive | Potency [17]: inactive

CCC(C)(CC)c1cc(NC(=O)c2c(OC)cccc2OC)on1
Potency [1]: inactive | Potency [18]: 54.6 µM (active) and 46.7 µM (active) | activity change, positive = activation ([19]; at 92.4 µM (top of the series)): -45.6% (inactive) and -38.5% (inactive) | outcome [2]: inactive | Potency [3]: inactive | Potency [4]: inactive | outcome [5]: inactive | Potency [6]: inactive | outcome [7]: inactive | outcome [8]: inactive | Potency [10]: inactive | Potency [11]: inactive | outcome [12]: inactive | Potency [13]: inactive | Potency [14]: inactive | outcome [15]: inactive | Potency [16]: inactive | Potency [17]: inactive | Potency [20]: inactive

Nc1ccc(Br)cc1
Potency [1]: inactive | outcome [2]: inactive | Potency [3]: inactive | Potency [4]: inactive | outcome [5]: inactive | Potency [6]: inactive | outcome [7]: inactive | outcome [8]: inactive | max response [9]: -1.58% (inactive) and -21.4% (inactive) | Potency [10]: inactive | Potency [11]: inactive | outcome [12]: inactive | Potency [13]: inactive | Potency [14]: inactive | outcome [15]: inactive | Potency [16]: inactive | Potency [17]: inactive

O=c1ccc(=O)[nH][nH]1
Potency [1]: inactive | Potency [18]: inactive | activity change, positive = activation ([19]; at 92.4 µM (top of the series)): 3.51% (inactive) and 9.01% (inactive) | outcome [2]: inactive | Potency [3]: inactive | Potency [4]: inactive | outcome [5]: inactive | Potency [6]: inactive | outcome [7]: inactive | outcome [8]: inactive | max response [9]: -2.89% (inactive) and -0.4% (inactive) | Potency [10]: inactive | Potency [11]: inactive | outcome [12]: inactive | Potency [13]: inactive | Potency [14]: inactive and 130 nM (active) | outcome [15]: inactive | Potency [16]: inactive | Potency [17]: inactive | Potency [20]: inactive and 130 nM (active)

Nc1ccc(Oc2ccc(N)cc2)cc1
Potency [1]: inactive | Potency [18]: inactive | activity change, positive = activation ([19]; at 92.4 µM (top of the series)): -8.13% (inactive) and -18.8% (inactive) | outcome [2]: inactive | Potency [3]: inactive | Potency [4]: inactive | outcome [5]: inactive | Potency [6]: inactive | outcome [7]: inactive | outcome [8]: inactive | max response [9]: -6.06% (inactive) and -21.5% (inactive) | Potency [10]: inactive | Potency [11]: inactive | outcome [12]: inactive | Potency [13]: inactive | Potency [14]: inactive | outcome [15]: inactive | Potency [16]: inactive | Potency [17]: inactive | Potency [20]: inactive

O=c1[nH]c2ccccc2c(=O)o1
Potency [1]: inactive | outcome [2]: inactive | Potency [3]: inactive | Potency [4]: inactive | outcome [5]: inactive | Potency [6]: inactive | outcome [7]: inactive | outcome [8]: inactive | max response [9]: -0.172% (inactive) | Potency [10]: inactive | Potency [11]: inactive | outcome [12]: inactive | Potency [13]: inactive | Potency [14]: inactive | outcome [15]: inactive | Potency [16]: inactive | Potency [17]: inactive

COCCl
Potency [1]: inactive | Potency [18]: inactive | activity change, positive = activation ([19]; at 42.5 µM (top of the series)): 1.1% (inactive) | activity change, positive = activation ([19]; at 92.4 µM (top of the series)): -18.8% (inactive) | outcome [2]: inactive | Potency [3]: inactive | Potency [4]: inactive | outcome [5]: inactive | Potency [6]: inactive | outcome [7]: inactive | outcome [8]: inactive | max response [9]: -4.66% (inactive) and 2.93% (inactive) | Potency [10]: inactive | Potency [11]: inactive | outcome [12]: inactive | Potency [13]: inactive | Potency [14]: inactive | outcome [15]: inactive | Potency [16]: inactive | Potency [17]: inactive | Potency [20]: inactive

COc1ccc2c3c1O[C@H]1[C@@H](O)C=C[C@H]4[C@@H](C2)N(C)CC[C@@]341
Potency [1]: inactive | Potency [18]: 26.9 µM (active) and inactive | activity change, positive = activation ([19]; at 92.4 µM (top of the series)): -50.6% (inactive) and -3.7% (inactive) | outcome [2]: inactive | Potency [3]: 43 µM (active) and inactive | Potency [4]: inactive | outcome [5]: inactive | Potency [6]: inactive | outcome [7]: inactive | outcome [8]: inactive | Potency [9]: 24.2 µM (active) | max response [9]: 0.391% (inactive) | Potency [10]: inactive | Potency [11]: inactive | outcome [12]: inactive | Potency [13]: inactive | Potency [14]: 30.4 µM (active) and inactive | outcome [15]: inactive | Potency [16]: inactive | Potency [17]: inactive | Potency [20]: inactive

CC(C)OC(=O)Nc1ccccc1
Potency [1]: inactive | Potency [18]: inactive | activity change, positive = activation ([19]; at 92.4 µM (top of the series)): 8.94% (inactive) and -18.7% (inactive) | outcome [2]: inactive | Potency [3]: inactive | Potency [4]: inactive | outcome [5]: inactive | Potency [6]: inactive | outcome [7]: inactive | outcome [8]: inactive | max response [9]: 1.67% (inactive) and 0.253% (inactive) | Potency [10]: inactive | Potency [11]: inactive | outcome [12]: inactive | Potency [13]: inactive | Potency [14]: inactive | outcome [15]: inactive | Potency [16]: inactive | Potency [17]: inactive

OC(O)C(Cl)(Cl)Cl
Potency [1]: inactive | Potency [18]: inactive | activity change, positive = activation ([19]; at 42.5 µM (top of the series)): 0.553% (inactive) | activity change, positive = activation ([19]; at 92.4 µM (top of the series)): -4.47% (inactive) | outcome [2]: inactive | Potency [3]: inactive | Potency [4]: inactive | outcome [5]: inactive | Potency [6]: inactive | outcome [7]: inactive | outcome [8]: inactive | max response [9]: -9.37% (inactive) and 5.84% (inactive) | Potency [10]: inactive | Potency [11]: inactive | outcome [12]: inactive | Potency [13]: inactive | Potency [14]: inactive | outcome [15]: inactive | Potency [16]: inactive | Potency [17]: inactive

CCC[CH2][Sn]([Cl])([Cl])[Cl]
Potency [1]: inactive | Potency [18]: inactive | activity change, positive = activation ([19]; at 92.4 µM (top of the series)): 3.29% (inactive) and -6.08% (inactive) | outcome [2]: inactive | Potency [3]: inactive | Potency [4]: inactive | outcome [5]: inactive | Potency [6]: inactive | outcome [7]: inactive | outcome [8]: inactive | Potency [10]: inactive | Potency [11]: inactive | outcome [12]: inactive | Potency [13]: inactive | Potency [14]: inactive | outcome [15]: inactive | Potency [16]: inactive | Potency [17]: inactive | Potency [20]: inactive

C[C@]12CC[C@H]3[C@@H](CC[C@@]45O[C@@H]4C(O)=C(C#N)C[C@]35C)[C@@H]1CC[C@@H]2O
Potency [1]: inactive | outcome [2]: inactive | Potency [3]: inactive | Potency [4]: inactive | outcome [5]: inactive | Potency [6]: inactive | outcome [7]: inactive | outcome [8]: inactive | max response [9]: 27.1% (inactive) and 19.8% (inactive) | Potency [10]: inactive | Potency [11]: inactive | outcome [12]: inactive | Potency [13]: inactive | Potency [14]: inactive | outcome [15]: inactive | Potency [16]: inactive | Potency [17]: inactive

From PubChem BioAssay (Tox21)
